Molecules are shown by their SMILES. Where “and” joins values, the source holds several entries; their conditions need not be identical. Equal entries are not always repeated. Screen size: about 75,000 compounds; about 5,700 (7.6%) were called active. Roughly 7% stayed inconclusive and do not appear here. No cut-off for these calls is given here. The sample as a whole holds a higher share of actives than the screen did.

For this test, the target named is T1, 3-hydroxyacyl-CoA dehydrogenase type-2 (Homo sapiens) (UniProt Q99714).
T1 sequence (whole entry): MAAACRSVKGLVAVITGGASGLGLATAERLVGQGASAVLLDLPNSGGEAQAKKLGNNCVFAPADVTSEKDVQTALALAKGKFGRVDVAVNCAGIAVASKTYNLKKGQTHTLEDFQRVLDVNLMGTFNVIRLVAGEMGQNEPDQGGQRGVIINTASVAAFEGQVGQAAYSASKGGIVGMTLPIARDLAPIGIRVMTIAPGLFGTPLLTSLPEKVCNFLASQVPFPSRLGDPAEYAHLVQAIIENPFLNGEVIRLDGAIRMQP
Put plainly: qHTS Assay for Inhibitors of HSD17B4, hydroxysteroid (17-beta) dehydrogenase 4. In kind it is functional. Background: qHTS replaces the single test concentration by a dilution series.
On to `O=C(O)c1cc(-c2ccc(F)cc2F)ccc1O`, for which the Potency is 31.6 µM (active) and 12.6 µM (active).

On to `Cc1c(OCC(=O)OC(C)C)ccc2c3c(c(=O)oc12)CCC3`, for which the Potency entry was “inactive”.

Source of the values: ChEMBL document CHEMBL1201862, “PubChem BioAssay data set” (2004).
